SMILES strings stand for the structures. This is part of a sample that, as a whole, favours compounds with a hit. Of some 79,000 tested, about 15% had one in any assay. The source made the active and inactive calls. No stated cut-off is given here; in the data, active means growth inhibition above about 70%; inactive means the rest.

The nature of one test: NCI Yeast Anticancer Drug Screen. Data for the sgs1 mgt1 strain (AID 161).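 Further: 0% = growth of cultures given vehicle only.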 Particulars: S. cerevisiae sgs1 mgt1 strain, at 50.0 µM, hits give high values. The method in brief:
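Mutant yeast exposed to compound; growth scored against vehicle-only wells.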
As for `CC(=O)OC1CCC2(C)C(CCC3C2CC(OC(C)=O)C2(C)C(C(C)CCC(c4ccccc4)c4ccccc4)CCC32)C1` (stereo not drawn), the growth inhibition is 1.1% (inactive).
Consider `CC(=O)NNc1nc(C)c(C(/C=C/c2ccc(Cl)cc2)=N\NS(=O)(=O)c2ccc(C)cc2)s1`, for which the growth inhibition was 19.6% (inactive).
Consider `Nc1ccccc1N1C(=O)C(Cl)=C(Cl)C1=O`, for which the growth inhibition is 21.5% (inactive).
In the case of `CCCCOC(=O)NC(C)=O`, the growth inhibition was -15.2% (inactive).
Consider `CC(=O)SC1CC(=O)OC1=O` (stereo not drawn), for which the growth inhibition is 7.1% (inactive).
Regarding `O=C1C(Cc2ccccc2)CCCC1Cc1ccccc1` (stereo not drawn), the growth inhibition is -8.05% (inactive).
For the compound `COC(=O)c1ccc(C)[nH]1`, the growth inhibition is -22.2% (inactive).
Regarding `COC(=O)NC1(NC(=O)OC)NC(=O)c2cc(OC)c(OC)cc2N1`, the growth inhibition was 27.4% (inactive).
`O/N=C1\CC2(N3CCOCC3)CCC1(Cc1ccccc1)CC2`: the growth inhibition is 60.2% (inactive).
As to `O=C(O)CC/C(=N\Nc1ccc([N+](=O)[O-])cc1[N+](=O)[O-])c1ccccc1`, the growth inhibition was 44.3% (inactive).
Still for that read-out and setting: the same measure for `Nc1ccc(S(=O)(=O)NC(=O)NCc2ccccc2)cc1`: 3.5% (inactive).
On the same count and under the same terms, the same measure for `C[C@]12CCC(=O)C(O)=C1CCC2=O`: -5.3% (inactive).
`Nc1ccc2[nH]c(=O)c(=O)[nH]c2c1`: the growth inhibition is -24.1% (inactive).
Turning to `O=C(CCC1CCCCC1)OCC1CCCO1` (stereo not drawn), the growth inhibition was 41.1% (inactive).
As to `CCN(CC)N1C(=O)[N+](CC)(CC)N=C1[O-]`, the growth inhibition was -11.6% (inactive).
On to `CC(c1ccc(N)cc1)n1cnc2c(Cl)ncnc21` (stereo not drawn), for which the growth inhibition was 4.1% (inactive).
Still for that read-out and setting: the same measure for `COC(=O)Oc1ccccc1C(=O)O`: -15.6% (inactive).
On the same count and under the same terms, the same measure for `COc1nc(NCCO)nc(OC)n1`: -16.5% (inactive); for `NC(=O)COc1ncc(Cl)cc1Cl`: 3.15% (inactive).
Consider `O=C1CC=NC(=S)N1`, for which the growth inhibition is 8.75% (inactive).
For the compound `CCCC(=O)OC(C)CC(C)C` (stereo not drawn), the growth inhibition is -12.2% (inactive).
Same read-out and setting: the same measure for `CC(CO)CCC(=O)C(C)C1CC2(C)CCC3C(CCC4CC(O)CCC43C)C2C12SCCS2` (stereo not drawn): -7.8% (inactive); for `O=C(Nc1cccc(Cl)c1)Sc1c(Cl)c(Cl)c(Cl)c(Cl)c1Cl`: 26.4% (inactive).

A short description of a further test: NCI Yeast Anticancer Drug Screen. Data for the cln2 rad14 strain (AID 165).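 Further: 0% = growth equal to vehicle treated cultures.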 Particulars: S. cerevisiae cln2 rad14 strain, at 50.0 µM, hits give high values. The method in brief:
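Growth of compound-exposed yeast (cln2 rad14 genotype) measured and expressed as inhibition relative to vehicle.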
`CCCC(=O)Nc1ccc(OC)cc1`: the growth inhibition is -43.2% (inactive).
Still for that read-out and setting: the value for `CCCCOCCOC(=O)Nc1cccc(Cl)c1` was -11.6% (inactive); that for `CCCCCc1[nH]c(=O)[nH]c(=O)c1S(=O)(=O)N1CCCCC1` was 3.4% (inactive); that for `CC(=O)OCCC12CCC(CC1Cl)C2(C)C` (stereo not drawn) was 24.7% (inactive).
As for `CCCCCCCCCC/C=C/C=O`, the growth inhibition is 18.7% (inactive).
On to `Nc1ccncn1`, for which the growth inhibition was -5% (inactive).
With `CCN(CC)CCCC(C)n1c(-c2ccc(OC)cc2)nc2cc(Cl)ccc21` (stereo not drawn), the growth inhibition was 10.1% (inactive).
Consider `COC(=O)/C=C1\SC(OC)(N(C)c2ccccc2)N(C)C1=O` (stereo not drawn), for which the growth inhibition was -10.4% (inactive).
On to `O=C(O)COCC(=O)N(CCOCCN(Cc1ccccc1)C(=O)COCC(=O)O)Cc1ccccc1`, for which the growth inhibition is 26.6% (inactive).
For the compound `C=CCOC(=O)c1cccc(C(=O)OCC=C)c1`, the growth inhibition is 19.1% (inactive).
Same read-out and setting: the same measure for `CC(=O)Nc1ccc(S(=O)(=O)CCS(=O)(=O)c2ccc(NC(C)=O)cc2)cc1`: -6.15% (inactive); for `CCN(CC)CCNCc1ccc(Cl)cc1`: 6.15% (inactive); for `COc1ccc(/C=C/C(CC(NO)c2ccc(OC)cc2)=N\O)cc1` (stereo not drawn): -38% (inactive).
`O=C1OC([C@H](O)c2cccnc2)c2ccccc21` (stereo partly drawn): the growth inhibition was -22.9% (inactive).
The same measure, in the same setting: the same measure for `CCCOC(=O)CNC(=O)OC(C)(C)C`: 0.55% (inactive); for `Cc1cc(N(CCC#N)CCC#N)ccc1C=Nc1ccc(C(=O)NN2C(=O)/C(=C/c3ccc(N(CCC#N)CCC#N)cc3)N=C2c2cc([N+](=O)[O-])ccc2Cl)cc1`: 24% (inactive); for `COc1cc(C(C)S(=O)(=O)c2ccc(C)cc2)ccc1O` (stereo not drawn): 6.5% (inactive).
The same measure, in the same setting: the same measure for `CC(=O)OC1CCC2(C)C(CCC3C2CC(OC(C)=O)C2(C)C(C(C)CCC(c4ccccc4)c4ccccc4)CCC32)C1` (stereo not drawn): 14.9% (inactive).
Same read-out and setting: the value for `CC(=O)NNc1nc(C)c(C(/C=C/c2ccc(Cl)cc2)=N\NS(=O)(=O)c2ccc(C)cc2)s1` was 23.2% (inactive); that for `Nc1ccccc1N1C(=O)C(Cl)=C(Cl)C1=O` was 14.2% (inactive).
As to `CCCCOC(=O)NC(C)=O`, the growth inhibition is -11.6% (inactive).
With `CC(=O)SC1CC(=O)OC1=O` (stereo not drawn), the growth inhibition is 7.8% (inactive).
`O=C1C(Cc2ccccc2)CCCC1Cc1ccccc1` (stereo not drawn): the growth inhibition is -21.5% (inactive).
`COC(=O)c1ccc(C)[nH]1`: the growth inhibition was 26.6% (inactive).
With `COC(=O)NC1(NC(=O)OC)NC(=O)c2cc(OC)c(OC)cc2N1`, the growth inhibition was -16.5% (inactive).
For `O/N=C1\CC2(N3CCOCC3)CCC1(Cc1ccccc1)CC2`, the growth inhibition is 55.6% (inactive).
Consider `O=C(O)CC/C(=N\Nc1ccc([N+](=O)[O-])cc1[N+](=O)[O-])c1ccccc1`, for which the growth inhibition is -18.4% (inactive).
As to `Nc1ccc(S(=O)(=O)NC(=O)NCc2ccccc2)cc1`, the growth inhibition is -33% (inactive).
As to `C[C@]12CCC(=O)C(O)=C1CCC2=O`, the growth inhibition is -14.9% (inactive).
Same read-out and setting: the same measure for `Nc1ccc2[nH]c(=O)c(=O)[nH]c2c1`: 4.95% (inactive); for `O=C(CCC1CCCCC1)OCC1CCCO1` (stereo not drawn): 3.75% (inactive).
Same read-out and setting: the same measure for `CCN(CC)N1C(=O)[N+](CC)(CC)N=C1[O-]`: -30.8% (inactive).
For `CC(c1ccc(N)cc1)n1cnc2c(Cl)ncnc21` (stereo not drawn), the growth inhibition is -5.5% (inactive).
For `COC(=O)Oc1ccccc1C(=O)O`, the growth inhibition is 0.2% (inactive).
Consider `COc1nc(NCCO)nc(OC)n1`, for which the growth inhibition is -29.6% (inactive).
On the same count and under the same terms, the same measure for `NC(=O)COc1ncc(Cl)cc1Cl`: -19.4% (inactive); for `O=C1CC=NC(=S)N1`: 7.95% (inactive).
`CCCC(=O)OC(C)CC(C)C` (stereo not drawn): the growth inhibition is -10.8% (inactive).
On to `CC(CO)CCC(=O)C(C)C1CC2(C)CCC3C(CCC4CC(O)CCC43C)C2C12SCCS2` (stereo not drawn), for which the growth inhibition is 17.1% (inactive).
For the compound `O=C(Nc1cccc(Cl)c1)Sc1c(Cl)c(Cl)c(Cl)c(Cl)c1Cl`, the growth inhibition was 29.2% (inactive).

(Values after PubChem BioAssay (NCI).)
